PubChem BioAssay (NCATS)
Inconclusive results are not listed. A number with no mark means an inactive call. Activity calls are given as the source filed them. Unless noted, calls follow the shape of the dose curve; as a rule, active = well fitted curve in the direction sought with a large enough effect in the repeat runs; inconclusive = weak or mixed curves; inactive = no such curve, though single readings can be large; an effect the other way counts as inactive or inconclusive.

Assay: qHTS for Activators of Parkin Expression: LOPAC Validation Assay (NLuc Reporter) (AID 720572; active = well fitted curve in the direction sought with a large enough effect; an effect the other way counts as inactive or inconclusive;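 also: 0% = DMSO and 100% = positive control compound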)
Settings: Parkin promoter NanoLuc reporter cells, luminescence, percent of positive control, DMSO as zero; series mostly up to 46.1 µM; activation: at the top concentration
How it was run: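 Neuronal cells with a Parkin promoter-driven FLuc/NLuc coincidence reporter were treated 24 h at 37 C in 7-point dose response (LOPAC). NLuc luminescence read after FLuc; signals normalized to DMSO and positive control (100%).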

Row | SMILES | activation [%]
1 | CC(C)(C)NC[C@H](O)COc1nsnc1N1CCOCC1 | -1.92
2 | CCOC(=O)[C@H](CCc1ccccc1)N[C@@H](C)C(=O)N1[C@H](C(=O)O)C[C@H]2CCCC[C@@H]21 | -1.82
3 | NC(N)=NCc1cccc(I)c1 | -13.6

Assay: qHTS for Activators of Parkin Expression: LOPAC Validation Assay (FLuc Reporter) (AID 720573; active = well fitted curve in the direction sought with a large enough effect; an effect the other way counts as inactive or inconclusive;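 also: 0% = DMSO and 100% = positive control compounds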)
Settings: Cell line, PRKN promoter firefly luciferase reporter, vehicle wells = 0, positive control = 100%; series mostly up to 46.1 µM; activation: at the top concentration
How it was run: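 Readout is FLuc luminescence from neuronal reporter cells (Parkin promoter, FLuc plus NLuc) after 24 h compound exposure in dose response. Values normalized to neutral DMSO and positive-control compounds.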

Row | SMILES | activation [%]
4 | CC(C)(C)NC[C@H](O)COc1nsnc1N1CCOCC1 | -8.28
5 | CCOC(=O)[C@H](CCc1ccccc1)N[C@@H](C)C(=O)N1[C@H](C(=O)O)C[C@H]2CCCC[C@@H]21 | -7.34
6 | NC(N)=NCc1cccc(I)c1 | -20.6

Assay: qHTS assay for small molecule agonists of the antioxidant response element (ARE) signaling pathway measured by Nrf2-dependant transcriptional activity (AID 720636);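 also: HepG2 cells with an ARE-driven luciferase reporter; % of control where 0% means no effect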
Settings: ARE-luc HepG2, Nrf2 luciferase reporter, 16 h; series mostly up to 92.4 µM; activation: at the top concentration
How it was run: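 Attachment 6 hr at 37 C, then compound versus DMSO vehicle for 16 hr in ARE-luc HepG2 cells (1% dialyzed FBS); luminescence recorded 30 min after ONE-Glo addition at room temperature.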

Row | SMILES | activation [%] | outcome
7 | CCCCCCCCCCCCCCCC(=O)O | 0.0026 | –
8 | C#C[C@]1(O)CC[C@H]2[C@@H]3CCC4=Cc5oncc5C[C@]4(C)[C@H]3CC[C@@]21C | -0.143 | –
9 | C=C[C@H]1CN2CC[C@H]1C[C@@H]2[C@@H](O)c1ccnc2ccc(OC)cc12 | -0.297 | –
10 | CC1(C)OC[C@@H]2O[C@@]3(C(=O)O)OC(C)(C)O[C@H]3[C@@H]2O1 | 0.539 | –
11 | Oc1c(Cl)cc(Cl)c(Cl)c1Cc1c(O)c(Cl)cc(Cl)c1Cl | – | inactive
12 | CCCCCCCCOc1ccc(C(=O)c2ccccc2)c(O)c1 | -2.32 | –
13 | NC(=O)c1ccccc1O | -1.4 | –
14 | COc1ccc(C(Cl)=C(c2ccc(OC)cc2)c2ccc(OC)cc2)cc1 | -1.29 | –
15 | CCCCC(CC)COC(=O)c1ccc(N(C)C)cc1 (stereo not given) | -0.342 | –
16 | CCOc1ccccc1C(N)=O | -0.975 | –
17 | CCCCOC(=O)CC(CC(=O)OCCCC)(OC(C)=O)C(=O)OCCCC | -0.651 | –
18 | NCCNc1cccc2ccccc12 | -2.42 | –
19 | OC[C@H]1O[C@@H]2O[C@H]3[C@H](O)[C@@H](O)[C@@H](O[C@H]4[C@H](O)[C@@H](O)[C@@H](O[C@H]5[C@H](O)[C@@H](O)[C@@H](O[C@H]6[C@H](O)[C@@H](O)[C@@H](O[C@H]7[C@H](O)[C@@H](O)[C@@H](O[C@H]8[C@H](O)[C@@H](O)[C@@H](O[C@H]1[C@H](O)[C@H]2O)O[C@@H]8CO)O[C@@H]7CO)O[C@@H]6CO)O[C@@H]5CO)O[C@@H]4CO)O[C@@H]3CO | -1.89 | –

Assay: qHTS assay for small molecule antagonists of the retinoid-related orphan receptor gamma (ROR-gamma) signaling pathway - cell viability counter screen (AID 720652);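 also: CHO reporter cells with doxycycline-induced ROR-gamma expression; compound exposure lasted 16 hr before ATP read; % is scaled to controls: 0 for no effect and ±100 for the full control effect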
Settings: RORgamma reporter cell line viability counter screen; series mostly up to 92.2 µM; activity change, negative = cytotoxicity: at the top concentration
How it was run: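 Cytotoxicity is quantified via intracellular ATP (CellTiter-Glo luminescence) in doxycycline-induced CHO ROR response element-luciferase reporter cells treated with compound for 16 hr at 37 C, 5% CO2.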

Row | SMILES | activity change, negative = cytotoxicity [%]
20 | C=C[C@H]1CN2CC[C@H]1C[C@@H]2[C@@H](O)c1ccnc2ccc(OC)cc12 | 4.49
21 | NC(=O)c1ccccc1O | -5.53
22 | COc1ccc(C(=O)c2ccccc2)c(O)c1 | 8.57
23 | CCCCC(CC)COC(=O)c1ccc(N(C)C)cc1 (stereo not given) | -2.01
24 | CCOc1ccccc1C(N)=O | 3.85
25 | OC[C@H]1O[C@@H]2O[C@H]3[C@H](O)[C@@H](O)[C@@H](O[C@H]4[C@H](O)[C@@H](O)[C@@H](O[C@H]5[C@H](O)[C@@H](O)[C@@H](O[C@H]6[C@H](O)[C@@H](O)[C@@H](O[C@H]7[C@H](O)[C@@H](O)[C@@H](O[C@H]8[C@H](O)[C@@H](O)[C@@H](O[C@H]1[C@H](O)[C@H]2O)O[C@@H]8CO)O[C@@H]7CO)O[C@@H]6CO)O[C@@H]5CO)O[C@@H]4CO)O[C@@H]3CO | 1.43
